Bioassay records (PubChem BioAssay)
A selection: hits, their analogues and other compounds. The true share with any hit is near 3.7%.
BoNT F protease = blocks Botulinum neurotoxin F light chain protease; Multiplex microsphere protease cleavage assay, flow cytometry; inhibition, % at 10 µM; 360,000 tested, 0.22% active; in the data active means inhibition above about 35%, passing the limit was not always enough; inconclusive means no clear call, values can overlap the other calls
Anthrax LF prot = anthrax lethal factor protease inhibition | P15917 | multiplex microsphere protease cleavage assay, LF | inhibition, % at 10 µM | 360,000 tested, 0.12% active
Target sequence (P15917 whole entry, looked up): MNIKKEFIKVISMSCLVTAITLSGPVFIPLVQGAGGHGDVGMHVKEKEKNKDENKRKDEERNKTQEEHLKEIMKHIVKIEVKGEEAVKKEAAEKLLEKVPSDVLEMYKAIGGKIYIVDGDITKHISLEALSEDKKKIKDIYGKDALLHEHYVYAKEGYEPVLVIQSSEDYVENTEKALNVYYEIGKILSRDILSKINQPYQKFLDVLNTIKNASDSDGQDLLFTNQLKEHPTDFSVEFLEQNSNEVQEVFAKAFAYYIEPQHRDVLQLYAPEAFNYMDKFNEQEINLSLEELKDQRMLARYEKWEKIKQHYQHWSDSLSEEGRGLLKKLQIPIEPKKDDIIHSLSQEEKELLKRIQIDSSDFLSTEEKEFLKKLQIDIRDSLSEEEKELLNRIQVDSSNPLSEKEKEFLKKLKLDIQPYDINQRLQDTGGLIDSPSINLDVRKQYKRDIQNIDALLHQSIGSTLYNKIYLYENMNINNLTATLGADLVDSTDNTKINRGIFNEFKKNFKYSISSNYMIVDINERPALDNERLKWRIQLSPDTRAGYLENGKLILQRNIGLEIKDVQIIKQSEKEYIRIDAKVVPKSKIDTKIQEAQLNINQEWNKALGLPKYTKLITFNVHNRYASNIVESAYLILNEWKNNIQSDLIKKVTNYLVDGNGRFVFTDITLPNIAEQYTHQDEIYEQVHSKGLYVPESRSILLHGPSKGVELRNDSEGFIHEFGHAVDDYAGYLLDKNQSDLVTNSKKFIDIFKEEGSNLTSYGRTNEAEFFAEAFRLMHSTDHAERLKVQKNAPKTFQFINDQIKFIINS
MazEF act = MazEF (E. coli) toxin RNase activation. P0AE70. FAM/BHQ RNA-DNA oligo cleavage fluorescence, 5 h. activation, % at 20 µM. 350,000 tested, 0.32% active. AID 504720; in the data active means activation above about 50%
Autofluor counter = compound fluorescence in toxin protease inhibitor counterscreen; compound autofluorescence counterscreen, microsphere flow cytometry; hits give high values; fluorescence intensity (concentration not given with the values); 360,000 tested, 3.1% active; in the data active means fluorescence intensity above about 16000; inconclusive means no clear call, values can overlap the other calls
BoNT A protease = inhibitors of Botulinum neurotoxin A light chain protease | multiplex microsphere protease substrate cleavage, flow cytometry | inhibition, % at 10 µM | 360,000 tested, 0.17% active
Numbers stand for hits; - = inactive; ? = inconclusive; . = not tested or not shown. Unless noted, no stated cut-off is given here; in the data, active means inhibition above about 30%; inconclusive means no clear call, values can overlap the other calls; inactive means below that.

SMILES	BoNT F protease	Anthrax LF prot	MazEF act	Autofluor counter	BoNT A protease
O=C(NCCc1ccccc1)C1Cc2c(-c3ccccc3Oc3ccccc3)ccnc2O1 (configuration not stated)	-	-	.	-	-
CCS(=O)(=O)c1ccc2oc(Nc3ccc(C(C)C)cc3)nc2c1	-	-	-	-	-
COc1ccc(C(CNC(=O)CCNS(=O)(=O)c2ccccc2)N2CCOCC2)cc1 (configuration not stated)	-	-	-	-	-
COCCCN(Cc1cc(OC)c(OC)c(OC)c1)C(=S)Nc1cccc(Cl)c1	-	-	-	-	-
Cc1ccc2c(Cl)c(C(=O)NCc3cccnc3)sc2c1	-	-	-	20230	?
COc1ccc(C2=Nn3c(nnc3-c3ccccc3OC)SC2)cc1OC	.	.	-	.	.
CCCCCC(=O)OCc1ccc(C2=CC(=O)CC(C)(C)C2=O)cc1	-	-	-	-	-
CCOC(=O)c1oc2ccc(S(=O)(=O)N3CCOCC3)cc2c1C	-	-	-	16344	?
C#CCOCCOCCOCCNc1nc(N2CCN(C(=O)CCCCCCCCCCNC(=O)Cn3cc(C[C@@H](C)O)nn3)CC2)nc(N2CCN(C(=O)CCCCCCCCCCNC(=O)[C@@H](CCC(=O)O)n3cc(CCCCCN)nn3)CC2)n1	-	-	63	-	-
O=C(CSc1nc2ccccc2[nH]1)N1CCCCC1	-	-	-	21788	-
c1ccc(-c2ccncn2)cc1	-	-	-	-	-
O=C(NC1CCCCC1)N(CCO)Cc1cc2cc3c(cc2[nH]c1=O)OCCO3	-	-	-	-	-
NC(=O)c1nn(-c2cccc(Cl)c2)c(=O)cc1O	-	-	-	16281	-
Cc1c(C(=O)N2CCN(S(=O)(=O)c3ccccc3)CC2)oc2ccccc12	-	-	-	-	-
Cc1ccc(N2CCCn3c2cc(C)c(C#N)c3=O)cc1Cl	-	-	-	-	-
CCN(CC)C(=O)C1=C(C)N(Cc2ccc(OC)cc2)C(=O)C(CC(=O)NCCc2ccccn2)C1 (configuration not stated)	-	-	-	-	-
O=C(Nc1cccc2ncccc12)c1ccc(-c2ccc(Br)cc2)o1	-	-	-	20512	-
O=C(O)c1ccccc1Nc1ccccc1C(=O)O	-	-	-	17128	?
CCOC(=O)c1cnn(-c2ccccc2)c1NC(=O)c1ccccc1	-	-	-	-	-
c1ccc(Nc2nc(N3CCCC3)nc(N3CCCC3)n2)cc1	-	-	-	20430	-
CCN(C[C@H]1N[C@@](C)(C(=O)OC)[C@H]2C(=O)N(Cc3ccccc3)C(=O)[C@@H]12)S(=O)(=O)c1ccc(OC)cc1	-	-	-	-	-
C=C(CN(C)C)C(=O)c1ccc(OC2OC(COC(C)=O)C(OC(C)=O)C(OC(C)=O)C2OC(C)=O)cc1 (configuration not stated)	-	-	-	-	-
CCn1cc(C(C)NC(=O)COc2ccc(Cl)cc2C)c(C)n1 (configuration not stated)	-	-	-	23870	-
O=C(Cn1nnc(-c2ccc(N3CCOCC3)cc2)n1)OC1CCCCC1	-	-	-	21996	-
N#Cc1c(N)nc2c(c1-c1ccncc1)CCCCCC2	-	-	-	23466	-
SMILES	BoNT F protease	Anthrax LF prot	MazEF act	Autofluor counter	BoNT A protease
COCCn1c(SCC(=O)Nc2ccc(S(=O)(=O)N3CCOCC3)cc2)nc2ccccc21	-	-	-	23038	?
COc1ccc(NC(=O)c2ccccc2NC(=O)c2ccccc2)cc1	-	-	-	-	-
CCC(C)[C@H](NC(=O)NCc1ccco1)C(=O)OC (some centres not stated)	?	-	-	-	-
CCOc1ccccc1N1CCN(CC(=O)Nc2nccs2)CC1	-	-	-	-	-
CCCc1nc(S(=O)(=O)Cc2ccc(Cl)cc2Cl)n[nH]1	-	-	-	17841	-
Cc1cc(S(=O)(=O)NCc2ccco2)c(C)s1	-	-	-	-	-
COC(=O)C1C(=O)C2=C(CC1C)NC(C)=C(C(=O)OC(C)C)C2c1ccc(C)o1 (configuration not stated)	-	-	-	23601	-
N/C(=N\OC(=O)CCC1CCCCC1)c1cccnc1	-	-	-	21493	-
COC(=O)c1scc(C)c1N/N=C(\C)c1ccc(F)cc1	-	-	-	23635	?
COc1ccc([N+](=O)[O-])cc1NCC(=O)Nc1cccc(S(=O)(=O)N2CCCC2)c1	-	-	-	-	-
CCN(CC)C(=O)CSc1nnc(-c2cc3ccccc3cc2O)n1CC	-	-	-	23212	-
Cc1c(NC(=O)c2c(F)c(F)c(F)c(F)c2F)c(=O)n(-c2ccccc2)n1C	-	-	-	-	-
